Several values for one entry are separate records, joined by “and”; a condition that tells them apart may be missing. Identical values can stand only once. Records with an inconclusive call do not appear. Entries that show only a call come without a potency. Some structures have more than one record in an assay (separate samples or runs), and their calls can disagree. Activity calls are given as the source filed them. Unless noted, calls come from the whole dose curve; as a rule, active = well fitted curve in the direction sought with a large enough effect in the repeat runs; inconclusive = weak or mixed curves; inactive = no such curve, though single readings can be large; an effect the other way counts as inactive or inconclusive.
Potency is the fitted concentration of half-maximal effect.

The target of one test is Estrogen receptor (Homo sapiens) (UniProt P03372). In words: qHTS assay to identify small molecule agonists of the estrogen receptor alpha (ER-alpha) signaling pathway using the BG1 cell line (AID 743079). Note: nearly all actives have a fitted effect of over 20% in size. The settings on record: BG1Luc4E2 cells, ERE-luciferase agonist, 22 h; series mostly up to 70.3 µM; activation: at the top concentration.
Chain of Estrogen receptor (Homo sapiens) (P03372 whole entry, looked up): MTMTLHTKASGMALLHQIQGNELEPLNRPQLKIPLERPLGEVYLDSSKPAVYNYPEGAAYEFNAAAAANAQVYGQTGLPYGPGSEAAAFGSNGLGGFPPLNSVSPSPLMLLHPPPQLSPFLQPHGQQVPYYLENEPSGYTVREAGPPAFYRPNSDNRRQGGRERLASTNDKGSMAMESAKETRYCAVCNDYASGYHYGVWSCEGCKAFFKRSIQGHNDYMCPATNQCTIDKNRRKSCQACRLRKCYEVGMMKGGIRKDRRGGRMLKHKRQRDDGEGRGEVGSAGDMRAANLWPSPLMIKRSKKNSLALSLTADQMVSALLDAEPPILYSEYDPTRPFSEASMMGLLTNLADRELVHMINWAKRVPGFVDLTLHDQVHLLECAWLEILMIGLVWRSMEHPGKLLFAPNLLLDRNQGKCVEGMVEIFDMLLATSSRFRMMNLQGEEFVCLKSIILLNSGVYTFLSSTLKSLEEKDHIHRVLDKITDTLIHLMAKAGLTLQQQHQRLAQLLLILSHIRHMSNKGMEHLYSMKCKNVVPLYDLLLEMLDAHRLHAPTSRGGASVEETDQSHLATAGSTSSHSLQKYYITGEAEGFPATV
For `O=C1OC2(c3ccccc31)c1cc(Br)c(O)c(Br)c1Oc1c2cc(Br)c(O)c1Br`, the “activation” value is -11.5% (inactive).

As to `CCCCC1(COC(=O)CCC(=O)O)C(=O)N(c2ccccc2)N(c2ccccc2)C1=O`, the Potency result is “inactive”.

Regarding `O=S1(=O)OC(c2ccc(O)cc2)(c2ccc(O)cc2)c2ccccc21`, the Potency was 15 µM (active) and inactive.

Turning to `CCCCCCCC(=O)OCC(COC(=O)CCCCCCC)OC(=O)CCCCCCC`, the Potency result is “inactive”.

As for `O=c1[nH]cc(F)c(=O)[nH]1`, the Potency entry is “inactive”.

Turning to `CCN(CC)C(=O)c1cccc(C)c1`, the Potency was 2.66 µM (active) and inactive.

As for `NS(=O)(=O)c1cc2c(cc1Cl)NCNS2(=O)=O`, the Potency result was “inactive”.

As for `C=C(C)C(=O)OCC(C)O` (stereo not drawn), the Potency entry is “inactive”.

Consider `O=CC(=O)c1ccccc1`, for which the “activation” value was -1.81% (inactive).

For `Cc1ncc([N+](=O)[O-])n1C`, the “activation” value is 0.0423% (inactive).

As for `CN(N=O)C(=O)N[C@@H]1[C@@H](O)[C@H](O)[C@@H](CO)O[C@@H]1O`, the Potency entry was “inactive”.

Consider `CN(C)C(=O)Nc1ccc(Cl)c(Cl)c1`, for which the Potency entry is “inactive”.

On to `Cc1cccc(C)c1`, for which the Potency entry was “inactive and 26.5 µM (active)”.

Take `COc1ccc(C(Cl)=C(c2ccc(OC)cc2)c2ccc(OC)cc2)cc1`: the “activation” value was -27.9% (inactive).

In the case of `C=CCc1ccc(O)c(OC)c1`, the Potency result was “inactive”.

With `Cc1ncc([N+](=O)[O-])n1CCO`, the Potency entry is “inactive”.

Turning to `Nc1ccc([N+](=O)[O-])cc1O`, the “activation” value was -5.95% (inactive).

As for `CCCc1cc(=O)[nH]c(=S)[nH]1`, the Potency was 26.6 µM (active) and inactive.

With `COc1cccc(O)c1O`, the “activation” value was -9.33% [at 95 µM] (inactive).

For the molecule `CCOc1ccc(NC(C)=O)cc1`, the Potency entry is “inactive”.

Take `O=c1[nH]cnc2c1ncn2[C@H]1CC[C@@H](CO)O1`: the Potency entry was “inactive”.

Tested on in another test: not listed separately
The test is described as follows: qHTS assay to identify small molecule antagonists of the estrogen receptor alpha (ER-alpha) signaling pathway using the BG1 cell line (AID 743080; calls by dose curve;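 note: BG1 cells stimulated with 17beta-estradiol alongside compound; nearly all actives have a fitted effect of over 25% in size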). The note with it: BG1Luc4E2 ERE-luciferase antagonist mode, luminescence; activity change, negative = inhibition: at 70.3 µM (top of the series). Summed up:
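BG1Luc4E2, endogenous ER-alpha, 4xERE-luc; 5 d charcoal-stripped FBS, phenol red free; 24 h plating; cpd + 17beta-estradiol 21.5 h, 37 C/5% CO2; CellTiter-Fluor viability 30 min, then ONE-Glo luciferase 30 min RT.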
On the technique in general: qHTS replaces the single test concentration by a dilution series.
Take `O=C1OC2(c3ccccc31)c1cc(Br)c(O)c(Br)c1Oc1c2cc(Br)c(O)c1Br`: the Potency entry was “inactive”.

Take `CCCCC1(COC(=O)CCC(=O)O)C(=O)N(c2ccccc2)N(c2ccccc2)C1=O`: the Potency entry was “inactive”.

In the case of `O=S1(=O)OC(c2ccc(O)cc2)(c2ccc(O)cc2)c2ccccc21`, the Potency result is “inactive”.

For the molecule `CCCCCCCC(=O)OCC(COC(=O)CCCCCCC)OC(=O)CCCCCCC`, the Potency entry was “inactive”.

`O=c1[nH]cc(F)c(=O)[nH]1`: the “activity change, negative = inhibition” value was -17.7% [at 95 µM] (inactive).

On to `CCN(CC)C(=O)c1cccc(C)c1`, for which the Potency result was “inactive”.

`NS(=O)(=O)c1cc2c(cc1Cl)NCNS2(=O)=O`: the Potency result was “inactive”.

As for `C=C(C)C(=O)OCC(C)O` (stereo not drawn), the Potency entry was “inactive”.

Consider `O=CC(=O)c1ccccc1`, for which the “activity change, negative = inhibition” value is 1.94% (inactive).

For the molecule `Cc1ncc([N+](=O)[O-])n1C`, the Potency entry was “inactive”.

Regarding `CN(N=O)C(=O)N[C@@H]1[C@@H](O)[C@H](O)[C@@H](CO)O[C@@H]1O`, the Potency result was “inactive”.

As to `CN(C)C(=O)Nc1ccc(Cl)c(Cl)c1`, the Potency entry is “inactive”.

With `Cc1cccc(C)c1`, the Potency result is “inactive”.

As for `COc1ccc(C(Cl)=C(c2ccc(OC)cc2)c2ccc(OC)cc2)cc1`, the Potency was 18.8 µM (active) and 12.1 µM (active) and 9.69 µM (active).

Consider `C=CCc1ccc(O)c(OC)c1`, for which the Potency result was “inactive”.

`Cc1ncc([N+](=O)[O-])n1CCO`: the Potency entry was “inactive”.

Turning to `Nc1ccc([N+](=O)[O-])cc1O`, the “activity change, negative = inhibition” value is 10.1% (inactive).

`CCCc1cc(=O)[nH]c(=S)[nH]1`: the Potency result is “inactive”.

Take `COc1cccc(O)c1O`: the “activity change, negative = inhibition” value is 0.359% [at 95 µM] (inactive).

Consider `CCOc1ccc(NC(C)=O)cc1`, for which the Potency result is “inactive”.

On to `O=c1[nH]cnc2c1ncn2[C@H]1CC[C@@H](CO)O1`, for which the Potency result was “inactive”.

Tested on in another test: not listed separately
In words: qHTS assay to identify small molecule antagonists of the estrogen receptor alpha (ER-alpha) signaling pathway using the BG1 cell line - cell viability counter screen (AID 743081).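 Note: compound given together with 17beta-estradiol as the ER stimulus; nearly all actives have a fitted effect of over 45% in size.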 The note with it: BG1Luc4E2 viability, CellTiter-Fluor, 22 h; series mostly up to 70.3 µM; activity change, negative = cytotoxicity: at the top concentration.
Consider `CC(C)NCC(O)c1ccc(O)c(O)c1` (stereo not drawn), for which the Potency entry is “inactive”.

On to `O=C1OC2(c3ccccc31)c1cc(Br)c(O)c(Br)c1Oc1c2cc(Br)c(O)c1Br`, for which the Potency is 11.9 µM (active) and 3.91 µM (active) and 8.88 µM (active).

Take `C[C@](N)(Cc1ccc(O)c(O)c1)C(=O)O`: the Potency result was “inactive”.

Take `CCCCC1(COC(=O)CCC(=O)O)C(=O)N(c2ccccc2)N(c2ccccc2)C1=O`: the Potency entry is “inactive”.

For the molecule `O=S1(=O)OC(c2ccc(O)cc2)(c2ccc(O)cc2)c2ccccc21`, the Potency is 13.3 µM (active) and 27.3 µM (active) and 17.2 µM (active).

Take `CCCCCCCC(=O)OCC(COC(=O)CCCCCCC)OC(=O)CCCCCCC`: the Potency result is “inactive”.

Consider `O=c1[nH]cc(F)c(=O)[nH]1`, for which the Potency result is “inactive”.

As to `CCN(CC)C(=O)c1cccc(C)c1`, the Potency result is “inactive”.

With `NS(=O)(=O)c1cc2c(cc1Cl)NCNS2(=O)=O`, the Potency entry was “inactive”.

Turning to `C=C(C)C(=O)OCC(C)O` (stereo not drawn), the Potency result is “inactive”.

`O=CC(=O)c1ccccc1`: the “activity change, negative = cytotoxicity” value is -16.3% (inactive).

For the molecule `CC(=O)C(=O)O`, the Potency result is “inactive”.

As to `Oc1ccccc1`, the Potency result is “inactive”.

`CC(=O)Nc1c(I)c(NC(C)=O)c(I)c(C(=O)O)c1I`: the Potency entry is “inactive”.

For the molecule `CC(C)c1c(C(=O)Nc2ccccc2)c(-c2ccccc2)c(-c2ccc(F)cc2)n1CC[C@@H](O)C[C@@H](O)CC(=O)O`, the Potency result is “inactive”.

Consider `Cc1ncc([N+](=O)[O-])n1C`, for which the Potency result is “inactive”.

On to `CN(N=O)C(=O)N[C@@H]1[C@@H](O)[C@H](O)[C@@H](CO)O[C@@H]1O`, for which the Potency entry was “inactive”.

On to `CN(C)C(=O)Nc1ccc(Cl)c(Cl)c1`, for which the Potency entry was “inactive”.

For the molecule `Cc1cccc(C)c1`, the Potency result is “inactive”.

For the molecule `COc1ccc(C(Cl)=C(c2ccc(OC)cc2)c2ccc(OC)cc2)cc1`, the Potency result is “inactive”.

Regarding `C=CCc1ccc(O)c(OC)c1`, the Potency result was “inactive”.

For the molecule `Cc1ncc([N+](=O)[O-])n1CCO`, the Potency entry was “inactive”.

As for `CC/C(=C(\c1ccccc1)c1ccc(OCCN(C)C)cc1)c1ccccc1`, the Potency result is “inactive”.

Turning to `CCCc1cc(=O)[nH]c(=S)[nH]1`, the Potency result is “inactive”.

Regarding `CCOc1ccc(NC(C)=O)cc1`, the Potency entry was “inactive”.

Take `O=c1[nH]cnc2c1ncn2[C@H]1CC[C@@H](CO)O1`: the Potency result is “inactive”.

The values are drawn from PubChem BioAssay (Tox21).
